Laboratory results published in PubChem BioAssay (NCI).
About 79,000 compounds went through this panel and 15% of them were active in at least one assay; those are over-represented in the sample as a whole. The source made the active and inactive calls. Rule as the data show it: active = growth inhibition above about 70%; inactive = the rest.

What was measured:
[1] = NCI Yeast Anticancer Drug Screen. Data for the wt2 strain (AID 169);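 also: 0% = growth of vehicle-treated yeast cultures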; details: S. cerevisiae wt2 strain growth inhibition, hits give high values
Procedure, shortened: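 Steps: yeast strain treated with compound; growth recorded; inhibition calculated relative to cultures given vehicle alone.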

[2] = NCI Yeast Anticancer Drug Screen. Data for the mlh1 strain (AID 171);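 also: 0% = growth of vehicle-treated control cultures of the same strain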; details: S. cerevisiae mlh1 strain growth inhibition, hits give high values
Procedure, shortened: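 Yeast screen: mutant strain plus compound, growth scored against vehicle control wells.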

[3] = NCI Yeast Anticancer Drug Screen. Data for the sgs1 strain (AID 173);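 also: 0% = growth of vehicle-only control cultures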; details: S. cerevisiae sgs1 mutant, hits give high values
Procedure, shortened: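 Inhibition of yeast growth served as the measure. The mutant strain was treated with each compound, and growth was normalised to cultures receiving vehicle alone.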

[4] = NCI Yeast Anticancer Drug Screen. Data for the mlh1 rad18 strain (AID 175); details: S. cerevisiae mlh1 rad18 strain growth inhibition, hits give high values
Procedure, shortened: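 Compound-treated yeast growth, normalised to vehicle controls. Strain bears defined DNA repair mutations.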

[5] = NCI Yeast Anticancer Drug Screen. Data for the rad18 strain (AID 177); details: S. cerevisiae rad18 mutant growth inhibition, hits give high values
Procedure, shortened: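 Inhibition values reflect reduced yeast growth compared with vehicle-treated controls, using a strain engineered with a DNA damage repair defect.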

[6] = NCI Yeast Anticancer Drug Screen. Data for the rad52 strain (AID 147);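 also: 0% = growth of vehicle-treated control cultures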; details: S. cerevisiae rad52 mutant growth inhibition, hits give high values
Procedure, shortened: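 Genetically altered yeast (DNA damage repair defect) treated with compound; inhibition calculated relative to vehicle.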

[7] = NCI Yeast Anticancer Drug Screen. Data for the wt1 strain (AID 149);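 also: 0% = growth of vehicle-treated wt1 cultures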; details: S. cerevisiae wt1 strain (SPY 50644) growth inhibition, hits give high values
Procedure, shortened: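 Using yeast strain wt1, compound-induced growth inhibition was determined against vehicle-treated cultures.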

[8] = NCI Yeast Anticancer Drug Screen. Data for the rad50EPP+ strain (AID 151);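 also: 0% = growth of vehicle-treated control cultures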; details: S. cerevisiae rad50 mutant strain, hits give high values
Procedure, shortened: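 Strain rad50EPP+; compound exposure; % growth inhibition vs vehicle.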

[9] = NCI Yeast Anticancer Drug Screen. Data for the mgt1 strain (AID 153); details: S. cerevisiae mgt1 mutant growth inhibition, hits give high values
Procedure, shortened: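 Read-out: yeast growth inhibition vs vehicle control. Strain mgt1, drawn from a panel altered in DNA damage repair or cell cycle control.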

[10] = NCI Yeast Anticancer Drug Screen. Data for the rad50 strain (AID 155);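 also: 0% = growth of vehicle-only cultures of the same strain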; details: S. cerevisiae rad50 strain growth inhibition, hits give high values
Procedure, shortened: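 Relative growth inhibition (compound vs vehicle) was measured in yeast with a defined repair-gene alteration.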

[11] = NCI Yeast Anticancer Drug Screen. Data for the mec2-1 strain (AID 157); details: S. cerevisiae mec2-1 strain, hits give high values
Procedure, shortened: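 Cells of the genetically defined mec2-1 yeast strain are incubated with test compound. Inhibition of growth is calculated against vehicle-treated controls.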

[12] = NCI Yeast Anticancer Drug Screen. Data for the rad14 strain (AID 159);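 also: 0% = growth of vehicle-treated control cultures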; details: S. cerevisiae rad14 strain growth inhibition, hits give high values
Procedure, shortened: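 Screen for anticancer potential: a yeast strain altered in DNA damage repair is grown with compound, and reduced growth is quantified against vehicle controls.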

[13] = NCI Yeast Anticancer Drug Screen. Data for the sgs1 mgt1 strain (AID 161);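 also: 0% = growth of cultures given vehicle only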; details: S. cerevisiae sgs1 mgt1 strain, hits give high values
Procedure, shortened: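 Inhibition of yeast growth, normalised to vehicle-treated controls, is reported for a strain bearing genetic alterations in DNA damage repair.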

[14] = NCI Yeast Anticancer Drug Screen. Data for the CLN2oe strain (AID 163);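 also: 0% = growth of vehicle-only control cultures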; details: S. cerevisiae CLN2oe strain, hits give high values
Procedure, shortened: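 Strain altered in cell-cycle control, incubated with compound; growth compared to solvent-treated controls.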

[15] = NCI Yeast Anticancer Drug Screen. Data for the cln2 rad14 strain (AID 165);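 also: 0% = growth equal to vehicle treated cultures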; details: S. cerevisiae cln2 rad14 strain, hits give high values
Procedure, shortened: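 The screen exposed genetically defined yeast (cln2 rad14) to test compounds and scored growth inhibition relative to vehicle-treated controls.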

[16] = NCI Yeast Anticancer Drug Screen. Data for the bub3 strain (AID 167); details: S. cerevisiae bub3 mutant strain, hits give high values
Procedure, shortened: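 Screening used yeast with an engineered genetic alteration affecting cell cycle control. Compound-exposed cultures were compared with vehicle cultures, and reduced growth was taken as inhibition.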

[17] = at 5.0 µM (retest, dose inferred, filed as 0.5)
[18] = at 50.0 µM (retest, dose inferred, filed as 5.0)

Measured: growth inhibition

Nc1ccc(F)cc1S
inactive: [1]; at 1.2 µM 4% | [1]; at 3.7 µM -8% | [1]; at 11.0 µM 56% | [2]; at 1.2 µM -20% | [2]; at 3.7 µM -19% | [2]; at 11.0 µM 2% | [3]; at 1.2 µM -16% | [3]; at 3.7 µM -24% | [3]; at 11.0 µM -14% | [3]; at 33.0 µM 46% | [4]; [17] 15% | [5]; at 1.2 µM -28% | [5]; at 3.7 µM -30% | [5]; at 11.0 µM 1%
active: [1]; at 33.0 µM 95% | [1]; at 100.0 µM 98% | [2]; at 33.0 µM 83% | [2]; at 100.0 µM 98% | [3]; at 100.0 µM 97% | [4]; [18] 76% | [4]; at 50.0 µM 89.3% | [5]; at 33.0 µM 71% | [5]; at 100.0 µM 97%

CC(=O)ON=C1C=CC(=C(C#N)c2ccc(Cl)cc2)C=C1
active: [8]; at 33.0 µM 91% | [8]; at 100.0 µM 96% | [9]; at 100.0 µM 77% | [10]; [18] 97% | [10]; at 50.0 µM 99.4% | [11]; [18] 99% | [11]; at 50.0 µM 99% | [12]; at 100.0 µM 98% | [13]; [18] 99% | [13]; at 50.0 µM 99.5% | [15]; [18] 98% | [15]; at 50.0 µM 77.1% | [16]; [18] 75% | [1]; at 100.0 µM 86% | [2]; at 100.0 µM 74% | [3]; at 100.0 µM 95% | [4]; [18] 97% | [4]; at 50.0 µM 98.5%
inactive: [6]; at 1.2 µM 1% | [6]; at 3.7 µM -1% | [6]; at 11.0 µM 1% | [6]; at 33.0 µM 22% | [6]; at 100.0 µM 69% | [7]; at 1.2 µM 0% | [7]; at 3.7 µM 0% | [7]; at 11.0 µM 4% | [7]; at 33.0 µM 10% | [7]; at 100.0 µM 61% | [8]; at 1.2 µM 19% | [8]; at 3.7 µM 38% | [8]; at 11.0 µM 64% | [9]; at 1.2 µM 0% | [9]; at 3.7 µM 2% | [9]; at 11.0 µM 4% | [9]; at 33.0 µM 42% | [10]; at 1.2 µM 0% | [10]; at 3.7 µM -3% | [10]; [17] 25% | [10]; at 11.0 µM -1% | [10]; at 33.0 µM 9% | [10]; at 100.0 µM 59% | [11]; at 1.2 µM -1% | [11]; at 3.7 µM 0% | [11]; [17] 11% | [11]; at 11.0 µM 1% | [11]; at 33.0 µM 19% | [11]; at 100.0 µM 59% | [12]; at 1.2 µM -3% | [12]; at 3.7 µM -4% | [12]; at 11.0 µM -1% | [12]; at 33.0 µM 22% | [13]; [17] 41% | [14]; at 1.2 µM -3% | [14]; at 3.7 µM -8% | [14]; at 11.0 µM -1% | [14]; at 33.0 µM 3% | [14]; at 100.0 µM 56% | [15]; [17] 7% | [16]; at 1.2 µM -4% | [16]; at 3.7 µM -4% | [16]; [17] 3% | [16]; at 11.0 µM -5% | [16]; at 33.0 µM 7% | [16]; at 50.0 µM 56% | [16]; at 100.0 µM 50% | [1]; at 1.2 µM 1% | [1]; at 3.7 µM 3% | [1]; at 11.0 µM 9% | [1]; at 33.0 µM 52% | [2]; at 1.2 µM 4% | [2]; at 3.7 µM 3% | [2]; at 11.0 µM 9% | [2]; at 33.0 µM 38% | [3]; at 1.2 µM 2% | [3]; at 3.7 µM 10% | [3]; at 11.0 µM 16% | [3]; at 33.0 µM 58% | [4]; [17] 29%
